Source: the supplement of paper PMC11732987, “Enantioselective OTUD7B fragment discovery through chemoproteomics screening and high-throughput optimisation” (Communications Chemistry, 2025)
Values without a mark were called inactive.

Assays:
Assay in all cases: log2 ratio of Biotin-Ahx-Ub-VS probe labelling (fragment/DMSO); higher = less target engagement (more negative = stronger competition), active = hit call of the paper (q ≤ 0.05, log2 ratio ≤ -1)
Conditions in all cases: compound concentration: 200 uM; treatment time: 3 h
[1] = target: T1, ALG13 (UniProt Q9NP73)
T1 sequence (whole entry): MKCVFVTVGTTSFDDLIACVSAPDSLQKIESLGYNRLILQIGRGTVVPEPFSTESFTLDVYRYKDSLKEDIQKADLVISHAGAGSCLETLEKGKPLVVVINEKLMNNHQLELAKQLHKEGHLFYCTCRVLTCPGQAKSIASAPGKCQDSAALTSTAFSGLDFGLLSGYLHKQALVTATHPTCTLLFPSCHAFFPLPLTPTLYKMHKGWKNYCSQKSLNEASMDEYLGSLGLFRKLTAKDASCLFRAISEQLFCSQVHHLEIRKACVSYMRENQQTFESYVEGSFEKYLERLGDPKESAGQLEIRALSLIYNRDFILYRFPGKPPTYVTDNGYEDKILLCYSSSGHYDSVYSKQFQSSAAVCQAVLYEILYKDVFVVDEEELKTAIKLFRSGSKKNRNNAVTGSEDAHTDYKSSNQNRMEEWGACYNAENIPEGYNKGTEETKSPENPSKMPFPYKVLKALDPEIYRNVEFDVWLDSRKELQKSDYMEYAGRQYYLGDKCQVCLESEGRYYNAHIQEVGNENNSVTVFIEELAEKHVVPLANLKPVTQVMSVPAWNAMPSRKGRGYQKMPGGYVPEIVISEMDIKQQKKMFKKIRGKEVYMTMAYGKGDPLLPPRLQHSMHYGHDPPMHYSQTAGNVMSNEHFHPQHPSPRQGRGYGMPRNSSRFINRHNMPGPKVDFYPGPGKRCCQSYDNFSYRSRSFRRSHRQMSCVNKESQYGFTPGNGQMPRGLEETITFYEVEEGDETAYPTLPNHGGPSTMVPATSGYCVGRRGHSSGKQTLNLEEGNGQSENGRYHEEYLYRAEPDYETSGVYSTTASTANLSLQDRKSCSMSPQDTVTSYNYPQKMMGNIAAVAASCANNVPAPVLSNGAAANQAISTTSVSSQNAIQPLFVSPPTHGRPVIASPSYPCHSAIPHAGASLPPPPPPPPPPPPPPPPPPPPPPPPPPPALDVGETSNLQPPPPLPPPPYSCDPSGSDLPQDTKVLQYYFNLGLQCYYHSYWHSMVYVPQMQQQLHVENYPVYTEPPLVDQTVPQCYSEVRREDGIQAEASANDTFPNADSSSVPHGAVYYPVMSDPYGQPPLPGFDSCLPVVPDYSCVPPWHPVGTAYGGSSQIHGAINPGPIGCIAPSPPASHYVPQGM
How it was run: (§1)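 Global-median-normalised Spectronaut label-free quantities were compared by unpaired t-test, and values are average log2 ratios of fragment over vehicle. Only proteins with ≥2 unique peptides were used. HEK293T lysate (495 µg per sample) was treated in triplicate with fragment at 200 µM or vehicle for 3 h and then with Biotin-Ahx-Ub-VS at 0.5 µM final for 1 h. Labelled DUBs were then NeutrAvidin-enriched, digested with LysC and trypsin, and run by diaPASEF LC-MS/MS.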

[2] = target: ATXN3 (UniProt P54252)
ATXN3, sequence (P54252 whole entry): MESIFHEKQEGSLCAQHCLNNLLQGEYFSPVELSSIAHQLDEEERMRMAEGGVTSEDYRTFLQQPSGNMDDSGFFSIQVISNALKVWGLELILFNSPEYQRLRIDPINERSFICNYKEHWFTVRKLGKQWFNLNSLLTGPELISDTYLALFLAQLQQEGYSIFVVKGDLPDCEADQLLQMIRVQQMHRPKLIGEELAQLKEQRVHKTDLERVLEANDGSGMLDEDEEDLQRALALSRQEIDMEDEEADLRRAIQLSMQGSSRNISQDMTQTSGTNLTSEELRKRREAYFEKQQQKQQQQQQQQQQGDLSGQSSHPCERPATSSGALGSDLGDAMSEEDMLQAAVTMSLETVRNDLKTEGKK
How it was run: as §1

[3] = target: T2, BAP1 (UniProt Q92560)
T2 sequence (whole entry): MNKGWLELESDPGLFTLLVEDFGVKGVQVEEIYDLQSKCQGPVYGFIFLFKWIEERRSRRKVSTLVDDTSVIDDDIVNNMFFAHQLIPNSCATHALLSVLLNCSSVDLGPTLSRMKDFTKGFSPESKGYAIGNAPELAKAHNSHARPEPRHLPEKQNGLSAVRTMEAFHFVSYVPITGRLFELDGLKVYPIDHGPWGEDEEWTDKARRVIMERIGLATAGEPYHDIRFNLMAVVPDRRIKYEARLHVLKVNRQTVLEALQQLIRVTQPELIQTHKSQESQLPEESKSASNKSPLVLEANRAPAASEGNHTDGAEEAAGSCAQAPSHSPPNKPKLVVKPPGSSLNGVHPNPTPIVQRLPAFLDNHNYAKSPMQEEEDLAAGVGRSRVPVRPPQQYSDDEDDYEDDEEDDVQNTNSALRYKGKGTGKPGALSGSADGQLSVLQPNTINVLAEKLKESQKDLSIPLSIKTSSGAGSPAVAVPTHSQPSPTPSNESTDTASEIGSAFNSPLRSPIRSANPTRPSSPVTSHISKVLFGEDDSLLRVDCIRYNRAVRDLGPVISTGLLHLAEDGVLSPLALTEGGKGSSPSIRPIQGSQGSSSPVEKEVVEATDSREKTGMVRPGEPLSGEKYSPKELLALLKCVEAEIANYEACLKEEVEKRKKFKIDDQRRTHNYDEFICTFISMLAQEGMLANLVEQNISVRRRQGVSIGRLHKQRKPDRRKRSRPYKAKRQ
How it was run: as §1

[4] = target: EIF3F (UniProt O00303)
EIF3F, sequence (O00303 whole entry): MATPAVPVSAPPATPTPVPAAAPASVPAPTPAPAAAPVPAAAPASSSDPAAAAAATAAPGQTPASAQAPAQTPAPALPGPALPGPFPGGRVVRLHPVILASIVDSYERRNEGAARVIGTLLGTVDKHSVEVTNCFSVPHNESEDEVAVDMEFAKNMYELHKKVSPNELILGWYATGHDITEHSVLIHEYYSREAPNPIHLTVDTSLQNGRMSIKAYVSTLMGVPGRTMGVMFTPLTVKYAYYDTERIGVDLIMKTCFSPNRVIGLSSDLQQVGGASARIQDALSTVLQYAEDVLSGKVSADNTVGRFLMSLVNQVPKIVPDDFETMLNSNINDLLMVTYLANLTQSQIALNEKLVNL
How it was run: as §1

[5] = target: EIF3H (UniProt O15372)
EIF3H, sequence (O15372 whole entry): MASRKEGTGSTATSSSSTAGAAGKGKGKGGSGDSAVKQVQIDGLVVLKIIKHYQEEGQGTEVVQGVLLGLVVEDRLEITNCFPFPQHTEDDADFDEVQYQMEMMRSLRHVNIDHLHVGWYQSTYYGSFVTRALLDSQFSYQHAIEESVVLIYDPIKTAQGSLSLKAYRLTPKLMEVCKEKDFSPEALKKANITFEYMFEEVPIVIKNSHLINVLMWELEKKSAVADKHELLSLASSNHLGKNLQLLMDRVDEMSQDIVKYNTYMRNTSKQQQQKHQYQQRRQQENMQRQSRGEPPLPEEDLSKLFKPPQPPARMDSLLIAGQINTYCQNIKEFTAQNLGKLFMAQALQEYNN
How it was run: as §1

[6] = target: T3, FAM105A (UniProt Q9NUU6)
T3 sequence (whole entry): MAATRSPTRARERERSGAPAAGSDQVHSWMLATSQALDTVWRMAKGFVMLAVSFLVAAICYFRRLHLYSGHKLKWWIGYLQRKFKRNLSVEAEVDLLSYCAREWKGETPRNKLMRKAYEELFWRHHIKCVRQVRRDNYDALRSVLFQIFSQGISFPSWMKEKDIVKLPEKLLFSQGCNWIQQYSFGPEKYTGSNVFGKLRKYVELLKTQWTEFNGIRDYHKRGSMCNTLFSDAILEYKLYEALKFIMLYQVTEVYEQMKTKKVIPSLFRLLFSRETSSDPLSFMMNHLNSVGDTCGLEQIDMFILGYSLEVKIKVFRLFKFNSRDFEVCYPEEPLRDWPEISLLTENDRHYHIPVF
How it was run: as §1

[7] = target: OTUB1 (UniProt Q96FW1)
OTUB1, sequence (Q96FW1 whole entry): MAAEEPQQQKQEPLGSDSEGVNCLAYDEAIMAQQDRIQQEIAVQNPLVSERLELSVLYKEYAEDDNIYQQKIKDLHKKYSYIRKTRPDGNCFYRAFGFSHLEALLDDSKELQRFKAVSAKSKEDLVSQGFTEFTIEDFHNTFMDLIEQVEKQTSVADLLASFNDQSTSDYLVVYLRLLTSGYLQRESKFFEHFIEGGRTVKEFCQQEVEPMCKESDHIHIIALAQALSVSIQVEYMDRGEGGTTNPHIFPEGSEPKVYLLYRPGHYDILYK
How it was run: as §1

[8] = target: T4, OTUD4 (UniProt Q01804)
T4 sequence (whole entry): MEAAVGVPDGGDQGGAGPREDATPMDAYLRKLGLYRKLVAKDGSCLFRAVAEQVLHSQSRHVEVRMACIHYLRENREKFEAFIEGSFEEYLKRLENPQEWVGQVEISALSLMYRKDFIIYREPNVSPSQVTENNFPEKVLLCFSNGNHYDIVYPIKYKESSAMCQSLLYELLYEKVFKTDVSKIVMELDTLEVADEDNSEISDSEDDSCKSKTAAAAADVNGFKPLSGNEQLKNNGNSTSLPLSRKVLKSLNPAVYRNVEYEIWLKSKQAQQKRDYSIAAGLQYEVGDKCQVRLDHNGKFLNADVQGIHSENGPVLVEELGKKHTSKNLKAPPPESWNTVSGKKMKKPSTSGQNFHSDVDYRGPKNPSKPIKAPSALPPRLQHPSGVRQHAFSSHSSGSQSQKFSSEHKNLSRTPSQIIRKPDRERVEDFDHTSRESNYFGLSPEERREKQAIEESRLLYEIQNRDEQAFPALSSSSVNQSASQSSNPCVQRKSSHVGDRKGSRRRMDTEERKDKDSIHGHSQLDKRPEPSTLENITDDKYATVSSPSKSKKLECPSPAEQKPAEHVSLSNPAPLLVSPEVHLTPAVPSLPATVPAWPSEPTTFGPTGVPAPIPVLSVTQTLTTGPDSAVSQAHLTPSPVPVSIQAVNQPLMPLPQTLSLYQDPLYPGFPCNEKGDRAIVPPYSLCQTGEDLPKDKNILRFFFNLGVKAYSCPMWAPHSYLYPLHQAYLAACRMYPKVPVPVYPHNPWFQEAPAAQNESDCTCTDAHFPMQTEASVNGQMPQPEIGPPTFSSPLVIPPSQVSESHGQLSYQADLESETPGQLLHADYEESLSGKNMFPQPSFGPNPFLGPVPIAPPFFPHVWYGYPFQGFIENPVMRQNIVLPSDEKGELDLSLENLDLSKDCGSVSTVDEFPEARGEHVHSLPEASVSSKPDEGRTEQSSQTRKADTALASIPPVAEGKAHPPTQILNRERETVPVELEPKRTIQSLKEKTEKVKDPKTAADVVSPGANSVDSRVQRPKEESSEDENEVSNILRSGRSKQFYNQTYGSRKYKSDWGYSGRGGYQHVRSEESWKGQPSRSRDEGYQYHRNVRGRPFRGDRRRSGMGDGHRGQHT
How it was run: as §1

[9] = target: T5, OTUD5 (UniProt Q96G74)
T5 sequence (whole entry): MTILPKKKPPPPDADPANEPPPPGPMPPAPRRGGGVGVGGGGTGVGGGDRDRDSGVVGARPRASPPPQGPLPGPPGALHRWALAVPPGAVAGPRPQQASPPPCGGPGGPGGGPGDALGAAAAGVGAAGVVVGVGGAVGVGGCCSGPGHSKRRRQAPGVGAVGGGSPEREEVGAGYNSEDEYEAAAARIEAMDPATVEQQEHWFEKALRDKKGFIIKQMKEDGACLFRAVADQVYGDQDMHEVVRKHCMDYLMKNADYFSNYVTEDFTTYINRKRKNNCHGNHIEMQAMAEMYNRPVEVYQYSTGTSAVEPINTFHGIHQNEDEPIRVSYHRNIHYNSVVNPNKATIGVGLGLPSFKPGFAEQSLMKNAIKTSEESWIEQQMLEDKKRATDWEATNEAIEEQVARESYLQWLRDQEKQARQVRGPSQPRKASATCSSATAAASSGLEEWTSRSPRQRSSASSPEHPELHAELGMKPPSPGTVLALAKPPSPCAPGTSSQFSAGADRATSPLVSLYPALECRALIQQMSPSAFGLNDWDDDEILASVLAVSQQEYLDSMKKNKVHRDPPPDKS
How it was run: as §1

Structure (SMILES) | log2 ratio of Biotin-Ahx-Ub-VS probe labelling [1] | log2 ratio of Biotin-Ahx-Ub-VS probe labelling [2] | log2 ratio of Biotin-Ahx-Ub-VS probe labelling [3] | log2 ratio of Biotin-Ahx-Ub-VS probe labelling [4] | log2 ratio of Biotin-Ahx-Ub-VS probe labelling [5] | log2 ratio of Biotin-Ahx-Ub-VS probe labelling [6] | log2 ratio of Biotin-Ahx-Ub-VS probe labelling [7] | log2 ratio of Biotin-Ahx-Ub-VS probe labelling [8] | log2 ratio of Biotin-Ahx-Ub-VS probe labelling [9]
CCN(C(=O)CCl)C1CCCCC1 | 0.0472 | -0.0119 | 0.174 | -0.141 | 0.022 | -0.207 | 0.0443 | -0.12 | -0.00145
Cc1ccc(C(=O)NCCNC(=O)CCl)cc1 | -0.0475 | -0.159 | -1.49 (active) | -0.13 | -0.101 | -0.349 | -0.162 | -0.371 | -0.264
C[C@H]1CN(C(=O)CCl)CCN1C(=O)c1cnn(C)c1.Cl | 0.134 | -0.631 | -0.356 | 0.132 | 0.0411 | 0.375 | -0.204 | -0.236 | -0.326
O=C(CCl)N1CCc2ccccc2C(O)C1 (stereo not given) | 0.0799 | -0.585 | -0.705 | -0.125 | -0.359 | -0.413 | 0.0821 | -0.69 | -1.31 (active)
Cl.O=C(CCl)NCCc1ncc(F)cc1F | 0.103 | -0.404 | -1.21 (active) | -0.289 | 0.21 | 0.131 | -0.111 | -0.506 | -0.474
CN(CCC(O)c1ccc(Br)cc1)C(=O)CCl (stereo not given) | -0.222 | -0.473 | -2.04 (active) | -0.372 | 0.178 | 0.138 | -0.231 | -0.192 | -0.354
Cl.O=C(CN1CCN(C(=O)CCl)CC1)Nc1ccc(F)cc1 | -0.446 | -0.144 | -0.159 | -0.203 | 0.305 | -0.0798 | 0.137 | 0.146 | -0.0696
O=C(CCl)N1CCC(S(=O)(=O)c2ccc(F)cc2)CC1 | -0.536 | -0.72 | -1.46 (active) | -0.133 | 0.256 | -0.39 | 0.147 | -0.273 | -0.457
O=C(CCl)N1CCCCC12CCOCC2 | 0.112 | -0.355 | -1.05 (active) | -0.323 | -0.162 | 0.208 | -0.126 | -0.484 | -0.461
O=C(CCl)NCc1ccc(N2CCOCC2)nc1 | 0.174 | -0.193 | -2.61 (active) | -0.156 | 0.183 | 0.479 | 0.0139 | -0.539 | -0.385
O=C(CCl)Nc1nc(-c2cccs2)cs1 | 0.184 | -0.6 | -3.09 (active) | -0.0224 | 0.216 | -0.186 | 0.196 | -0.708 | -0.636
O=C(CCl)NC1CCOc2ccccc21 (stereo not given) | -0.044 | -0.806 | -2.55 (active) | -0.349 | 0.199 | 0.29 | -0.321 | -2.03 (active) | -0.73
O=C(CCl)N1CCC(C(=O)N2CCCCCC2)CC1 | 0.205 | -0.407 | -0.398 | -0.0762 | 0.0816 | -0.0217 | 0.0563 | -0.035 | -0.328
NS(=O)(=O)c1ccc(Cl)c(NC(=O)CCl)c1 | -0.591 | -0.697 | -4.06 (active) | -0.117 | 0.198 | 0.226 | -0.37 | -2.55 (active) | -1.72 (active)
N#Cc1ccc(Cl)cc1NC(=O)CCl | -0.187 | -0.113 | -4.1 (active) | -0.13 | 0.269 | -0.217 | -0.265 | -1.18 (active) | -0.589
